From PubChem
esBAF inh = SWI/SNF esBAF complex inhibition; AID 602393; mouse ES cells, Bmi1-luciferase knock-in reporter, 24 h; 100% = twice the neutral-well signal; reporter increase, % at 12.5 µM; actives 2% (n = 350,000); in the data active = activation above about 40%; inconclusive = no clear call, values can overlap the other calls;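 note: 0% = median of the plate's neutral control wells and 100% = double that signal; a rise in the Bmi1 reporter signal indicates esBAF inhibition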
MITF act = activators of MITF-driven TRPM1 promoter activity in SK-MEL-5 cells; SK-MEL-5 TRPM1-promoter luciferase, 24 h; % of positive control, neutral wells = 0; actives 0.75% (n = 300,000); AID 588334; activation, % at 12.5 µM;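 active = mean activation of at least 80% with every replicate also reaching 80%; inconclusive = mean reaches 80% but some replicate falls short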;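 note: 0% = neutral control wells and 100% = parthenolide positive control wells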
MITF TRPM1 inh = reduces MITF-dependent TRPM1 promoter luciferase signal; SK-MEL-5 TRPM1 promoter luciferase, 24 h; inhibition, % at 12.5 µM; actives 0.83% (n = 330,000);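 active = mean inhibition across replicates of 60% or more, whatever share of single replicates reaches that level; inconclusive = some that reach 60%, reason not given; inactive = mean inhibition across replicates below 60%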
LMP1 NFkB inh = reduces LMP1-driven NF-kappaB luciferase signal | LMP1-induced NF-kappaB luciferase reporter cells, luminescence | inhibition, % at 12.5 µM | actives 0.69% (n = 350,000) | AID 504558; in the data active = inhibition above about 41%; inconclusive = no clear call, values can overlap the other calls;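 note: 0% = neutral control wells and 100% = reference inhibitor control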
C2C12 statin = protects C2C12 myotubes from simvastatin toxicity; ATP luminescence, 48 h; scaled: DMSO 0, geranylgeraniol control 100; rescue of ATP level, % at 7.49 µM; actives 0.78% (n = 330,000); AID 602340;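 active = mean ATP rescue above about 67%, or every replicate alone reaching that limit, limit read from the data, passing the limit was not always enough; inconclusive = no clear call, values can overlap the other calls; inactive = mean under the limit and some replicate under it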;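 note: myotubes were challenged with 10 µM simvastatin during compound exposure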
Wnt bcat act = Wnt/beta-catenin pathway activation | Wnt/beta-catenin reporter cell assay, activator, plate reader | activation, % at 9.35 µM | actives 1.2% (n = 300,000) | AID 743398; in the data active = activation above about 30%, passing the limit was not always enough; inconclusive = no clear call, values can overlap the other calls;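 note: 0% = neutral control wells and 100% = positive control wells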
Numbers without * were called inactive; i = inactive; u = inconclusive; x = no result given. Sampled rows, rich in hits. Any-hit rate of the full collection: about 4%.

SMILES | esBAF inh | MITF act | MITF TRPM1 inh | LMP1 NFkB inh | C2C12 statin | Wnt bcat act
COc1cccc(-c2cc(C(=O)Nc3ccc4c(c3)OCO4)no2)c1 | 29 | x | x | -21 | -33 | 3
Cc1cccc(-n2ncc3c(N(C)C4CCCCC4)ncnc32)c1 | -79 | -78 | 80* | 37 | -16 | -2
COc1ccc(NC(=O)N2C[C@@H]3[C@H](c4ccccc42)[C@H](CO)N3C(=O)C2CC2)cc1 | -14 | x | x | x | -2 | x
CC1(C)CC(=O)c2sc(NC(=O)c3ccco3)nc2C1 | 24 | x | x | 5 | -8 | 5
Cc1ccc(C(=O)NCCN2CCOCC2)cc1 | 6 | 11 | -7 | -4 | 17 | -2
O=C(Nc1cc2ccccc2oc1=O)c1ccccc1 | x | -63 | 63* | 55* | x | -3
COCCOc1ccc(C(F)(F)F)cc1Nc1nc2ccccc2o1 | 62* | 70 | -68 | -10 | 7 | x
N=c1c2c(n(Cc3ccc(Cl)c(Cl)c3)c3c1CCC3)CCCC2 | x | -72 | 71* | 6 | x | x
CCc1ccc(-c2csc(-c3c[nH]c4ccccc34)n2)cc1 | 66* | 68 | -61 | -25 | 8 | x
COc1ccc(C(=O)COc2ccccc2C(N)=O)cc1 | 3 | 34 | -25 | -7 | -1 | 5
CCOc1ccc(-c2cc(C(=O)N/N=C(\C)c3cccnc3)c3ccccc3n2)cc1 | 20 | 88* | -88 | 0 | -18 | 20
CCCCOC(=O)N1CCOCCOCCOCCOCC1 | x | 8 | -7 | 4 | x | -2
COc1ccc(S(=O)(=O)/N=C2\C=C(Nc3ccc(O)cc3)C(=O)c3ccccc32)cc1 | -68 | -99 | 99* | 74* | -727 | 0
C/C(=N\Nc1ccccn1)c1ccc(C(C)C)cc1 | 64* | 125* | -126 | -30 | -16 | 5
CC(C)c1ccc(Nc2nc(CC(=O)O)cs2)cc1 | x | 74 | -68 | -50 | x | 17
COc1ccc(CN(C)C(=O)c2cccc(NC(=O)CC3SC(N4CCCCC4)=NC3=O)c2)c(OC)c1 (configuration not stated) | -38 | -60 | 63* | u | -41 | -3
O=C(OCc1ccccn1)c1ccc(COc2ccc3ccccc3c2)o1 | 53* | 49 | -49 | -23 | 12 | -2
CC(C)(C)Nc1nc(Nc2ccc([N+](=O)[O-])cc2)nc(NC(C)(C)C)n1 | 1 | x | 4 | 2 | -13 | -3
O=C1CCC(c2ccc3ccccc3c2)O1 (configuration not stated) | 10 | 19 | -22 | -5 | 2 | 4
Cc1cc(Sc2ccc([N+](=O)[O-])cn2)ccc1Br | x | 10 | -10 | 11 | x | -2
O=C(COc1ccccc1)NNC(=O)c1cc2ccccc2o1 | x | 11 | -14 | -9 | x | x
C[C@H]1CN([C@@H](C)CO)C(=O)c2cc(-c3ccncc3)cnc2O[C@H]1CN(C)S(=O)(=O)c1ccccc1 | 1 | x | x | x | -4 | x
S=C(Nc1ccccc1)Nc1ccc(OCc2ccc(Cl)cc2Cl)cc1 | -75 | x | 82* | 77* | x | x
O=C(Nc1nc2ccc(F)cc2s1)c1cccs1 | x | 46 | -42 | -47 | x | 57*
O=C(Nc1nnc(C2CC2)s1)c1cc2ccccc2o1 | 46* | 66 | -67 | -27 | -8 | u
SMILES | esBAF inh | MITF act | MITF TRPM1 inh | LMP1 NFkB inh | C2C12 statin | Wnt bcat act
COC(=O)c1ccc2c(=O)[nH]c(CSc3nc(-c4ccc(F)cc4)cs3)nc2c1 | x | -7 | 10 | 1 | x | 0
C[C@@H]1CCCCO[C@H](CN(C)S(=O)(=O)c2cccs2)[C@@H](C)CN([C@@H](C)CO)C(=O)c2cc(NS(C)(=O)=O)ccc2O1 | -5 | x | x | x | 38 | x
Cc1noc(C)c1S(=O)(=O)Nc1ccc2c(c1)CC(=O)N([C@@H](C)CO)C[C@@H](C)[C@@H](CN(C)Cc1ccc(Cl)c(Cl)c1)O2 | 3 | x | x | x | u | x
O=C(Nc1cccc(/C=C/c2nc3ccccc3c(=O)[nH]2)c1)c1ccccc1Cl | 80* | 65 | -65 | -26 | -99 | 17
O=C(Nc1ccc(C(F)(F)F)cc1)N[C@H]1CC[C@@H](CCn2cc(C3(O)CCCC3)nn2)O[C@H]1CO | -49 | x | x | x | -27 | x
CCCn1c(SCC(=O)Nc2nnc(C)s2)nnc1C1CC1 | x | -5 | 1 | -8 | x | -5
Cc1cccc(C(=O)n2c(=S)nc3cc(C)ccn32)c1 | -25 | x | 7 | 33 | -13 | 7
